# Rows were chosen to be rich in hits. Some 9% of all compounds tested hit in one or more screens of this group.
# HPGD inh = blocks human HPGD enzyme activity. purified HPGD, NADH fluorescence kinetic, PGE2 substrate. hit rate 4.3% among 150,000. Potency, µM, for the others: at the top dose activity change, negative = inhibition, usual class: inhibitors. P15428; further: potency means the concentration at half of the fitted maximal effect
# Target sequence (P15428 whole entry, looked up): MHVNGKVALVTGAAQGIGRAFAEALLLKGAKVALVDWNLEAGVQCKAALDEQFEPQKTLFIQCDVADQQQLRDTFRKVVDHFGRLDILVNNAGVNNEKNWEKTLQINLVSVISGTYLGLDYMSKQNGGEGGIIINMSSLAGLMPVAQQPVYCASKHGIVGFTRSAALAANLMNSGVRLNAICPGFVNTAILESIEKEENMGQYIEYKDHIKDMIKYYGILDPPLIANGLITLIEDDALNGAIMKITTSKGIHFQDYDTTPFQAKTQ
#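 NADH formation kinetics: reaction with 30 uM PGE2 and 1 mM NAD+ (final), 20 nM enzyme, Tris-HCl pH 8 with Tween 20, after 15 min compound preincubation at room temperature. Fluorescence change, last versus first of five reads.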
# IMPase inh = cell-permeable inhibitors of inositol monophosphatase (IMPase); P97697; CHO-M1 cells, IP1 accumulation, HTRF TR-FRET ratio; inhibition (IP1 accumulation), % at 46.1 µM; 120,000 tested, under 10 active; AID 901; active means well fitted curve in the direction sought with a large enough effect in the signal ratio, not every such curve was filed as active; inconclusive means small, poorly fitted or top-dose-only effect, or a change in a side signal; inactive means no such curve, though single readings can be large or run the other way; the % refers to the signal ratio;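 further: cells stimulated with carbachol in lithium chloride buffer; plate controls were DMSO basal wells for no effect and reference inhibitor wells for full effect; higher means more IMPase inhibition seen as more IP1 and lower FRET ratio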
# Target sequence (P97697 whole entry, looked up): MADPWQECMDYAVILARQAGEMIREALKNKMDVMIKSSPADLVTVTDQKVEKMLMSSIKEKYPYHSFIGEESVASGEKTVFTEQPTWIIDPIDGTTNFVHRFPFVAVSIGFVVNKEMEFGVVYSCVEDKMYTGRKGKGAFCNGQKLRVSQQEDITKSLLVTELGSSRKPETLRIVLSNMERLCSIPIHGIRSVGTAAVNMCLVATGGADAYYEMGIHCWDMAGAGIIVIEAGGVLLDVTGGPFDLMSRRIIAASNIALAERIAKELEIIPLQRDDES
#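 In this qHTS, compounds (final up to 46 uM) act on CHO-M1 cells that are then activated through the M1 receptor with carbachol, in pH 7.4 buffer containing 50 mM LiCl, for 30 min. IP1 accumulation is quantified by the IP-One immunoassay.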
# ALDH1A1 block = ALDH1A1 (human) enzyme inhibition. hit rate 7.3% among 220,000. Purified ALDH1A1, NADH fluorescence, propionaldehyde substrate. Potency, µM (highest dose often 75.3 µM), for the others: at the highest dose activity, negative = inhibition, usual class: inhibitors. AID 1030. P00352;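 further: potency means the concentration at half of the fitted maximal effect; plate controls were no enzyme wells and a reference inhibitor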
# Numbers without * were called inactive; ? = inconclusive; . = no result shown; [ ] = another dose, or the depositor's remark. Unless noted, the call rests on the fitted dose curve; in most records, active means well fitted inhibition curve with a large enough effect (not every such curve was filed as active); inconclusive means small, poorly fitted or top-dose-only effect, or another doubt; inactive means no such curve, though single readings can be large or run the other way. Unless noted, on the % scale 0 is the no-effect control and ±100 the full control effect.
SMILES,HPGD inh,IMPase inh,ALDH1A1 block
O=C(CNC(=O)c1ccc(S(=O)(=O)N2CCCC2)cc1)N/N=C/c1ccc(Cl)cc1Cl,-4%,.,6%
Cc1cc(C)nc(SCC(=O)NN=C2CCCC2)n1,.,.,-15%
O=S(=O)(Nc1ccc(N=Nc2ccccc2)cc1)c1ccccc1,?,0,9%
O=C(c1ccco1)N1CCC2(CC1)CN(Cc1cc(C(F)(F)F)cc(C(F)(F)F)c1)C2,0%,.,?
Cc1ccc(C2=NOC(=O)/C2=C\C=C\c2ccccc2)cc1,.,.,3.5µM*
CCOc1cccc(C=Nc2cc(C)cc(C)c2O)c1O,11µM*,2,22µM*
C=CCO/N=C(/CCC)C1=C(N)CC(C)(C)CC1=O,.,.,9%
CC1Cc2ccccc2N1C(=O)Cn1c(=O)oc2cc(S(=O)(=O)NC3CCCC3)ccc21 (centres undefined),13µM*,-5,8%
Cc1cccc(Oc2coc3cc(OCC(=O)NC4CCCCC4)ccc3c2=O)c1,.,3,.
CCOC(=O)OCC1OC(C#Cc2ccc(Br)cc2)C=CC1OC(=O)OCC (centres undefined),.,.,-19%[13.5 µM]
COc1ccccc1NC(=O)C/C(C)=N/NC(=O)COc1c(Br)cc(Br)cc1OC,.,.,7.9µM*
COc1ccc(C(=O)N2CCC3(CCN(C(=O)Nc4cccc(F)c4)CC3)CC2)cc1,-6%,.,?
N#CC(c1ccc(Cl)nn1)c1ccc(Cl)cc1Cl (centres undefined),-6%,9,6.3µM*
Cc1nc2ccccn2c1-c1ccnn1S(=O)(=O)c1ccc(F)cc1,.,.,8%
CC(OC(=O)c1ccncc1)C(=O)NC1CCCC1 (centres undefined),.,.,5%
Cc1ccc(C(=O)N2NC(c3ccccc3F)C3C(=O)N(c4cccc(C)c4)C(=O)C32)cc1 (centres undefined),-28%,.,2.5µM*
CCC(=O)NC1(Cc2ccc(O)cc2)CCCCC1,.,.,6%
Cc1cccc(C(=O)NN2C(=O)C3C(c4ccccc4)C=CC(c4ccccc4)C3C2=O)c1 (centres undefined),-9%,15,2%
COC(=O)CCc1sc(NC2CCCCC2)nc1-c1ccc(OC)cc1,22µM*,.,?
NC(=O)N/N=C/c1coc2ccc(O)cc2c1=O,.,.,18µM*
CC(C)(C)C(=O)Nc1ccc(-c2cn3ccsc3n2)cc1,0%,-1,-2%
COc1cc(OC)c(Nc2nc3ccccc3c3nncn23)cc1Cl,.,-6,.
CCCNS(=O)(=O)c1ccc(C(=O)NCC2CCCO2)cc1 (centres undefined),-18%,0,12%
O=C(CCN1C(=O)C2CC=C(Cl)CC2C1=O)NCc1ccco1 (centres undefined),-18%,8,22µM*
O=C(CN(Cc1ccccc1)C(=O)CSc1nnc(COc2ccccc2)o1)NC1CCCC1,?,23,?
SMILES,HPGD inh,IMPase inh,ALDH1A1 block
CC1(O)CCC(C(C)(C)O)CC1 (centres undefined),-17%,.,6%
COc1cccc(CNC(=O)CCC2CCCN(C(=O)c3cccc4c(C)c(C)[nH]c34)C2)c1 (centres undefined),.,.,28µM*
COc1ccc(CN(C)C(=O)COC(=O)c2ccc3c(c2)OCO3)cc1OC,-13%,-9,-11%
O=C(NCC1CCCN(Cc2ccccc2F)C1)c1cccc(C(F)(F)F)c1 (centres undefined),.,.,0%
CCOC(=O)c1c(C)n(-c2ccc(C)cc2)c2c(CC(C)=O)c(Br)c(OC)c(O)c12,-4%,2,7%
O=C(O)CN1CCN(Cc2ccccc2)C1=O,-3%,-3,1%
O=C(Cn1c(=O)n(-c2ccccc2)c(=O)c2sccc21)NCc1ccccc1,.,.,-2%
CCN(Cc1cc2ccccc2[nH]c1=O)C(=O)C(C)C,-12%,?,-2%
O=C(NN1C(=O)C2C3C=CC(O3)C2C1=O)c1cccc(O)c1 (centres undefined),-3%,-4,20µM*
O=c1c(Cl)c(NCC2CCCO2)cnn1C12CC3CC(CC(C3)C1)C2 (centres undefined),.,.,18µM*
Cc1ccc(/C=N/N2CCN(Cc3ccccc3)CC2)cc1,.,.,0%
CC(C)(C)c1ccc(S(=O)(=O)N2CCSC2)cc1,-9%,.,?
COc1ccc2c(c1)C(SCC(=O)NCCc1ccc(Cl)cc1)CC(C)(C)O2 (centres undefined),-8%,.,-1%
O=C(NCc1ccco1)c1cccc(NS(=O)(=O)c2cccc(F)c2)c1,0%,.,?
CCCCCCCCCCCCOCC1CO1 (centres undefined),-4%,.,?
Cc1ccc(N=C2NC(=O)/C(=C\c3ccco3)S2)cc1,?,.,-11%
CC(=O)Nc1c(O)n(C)c2ccccc12,-3%,14,11%
O=C(CSc1nnc(-c2ccc3c(c2)OCCO3)o1)N1CCCC1,-25%,6,25µM*
COc1cccc(CS(=O)(=O)c2nnnn2-c2ccccc2)c1,-15%,.,1µM*
CCc1oc2ccccc2c1C(=O)CCN1CCCCC1,28µM*,14,0.11µM*
CC(=O)c1ccc(NS(=O)(=O)Cc2ccccc2)cc1,25µM*,1,-4%
Cc1cccc(NC(=O)c2ccc(N3CCCCC3)c([N+](=O)[O-])c2)n1,?,-12,13µM*
COc1ccc(N=C2NC(=O)/C(=C\C=C\c3ccco3)S2)cc1,.,.,11µM*
CCOc1ccc(-c2nc(CSCC(=O)NCc3ccco3)c(C)o2)cc1,?,3,?
CCOc1ccc2nc(SCC(=O)c3ccc(Cl)s3)sc2c1,?,-2,4%
SMILES,HPGD inh,IMPase inh,ALDH1A1 block
O=C(COC(=O)c1c2c(nc3ccccc13)CCCC2)Nc1ccc2c(c1)OCO2,-21%,8,8.9µM*
COc1cc(C2c3c(oc4ccc(C)cc4c3=O)C(=O)N2Cc2ccccc2)ccc1O (centres undefined),.,-2,.
CCCCOC(=O)c1ccc(NC(=O)/C(C#N)=C/c2ccc(C)o2)cc1,.,-1,.
CC1CCCCN1C(=O)CSc1nc(C2CC2)nc2c1cnn2-c1ccccc1 (centres undefined),?,2,11µM*
CC1(C)CC(=O)C(C=Nc2ccc(C(=O)c3ccccc3)cc2N=CC2=C(O)CC(C)(C)CC2=O)=C(O)C1,.,.,10µM*
NC(=O)CC[C@@H]1NC(=O)[C@H](Cc2ccccc2)NC(=O)[C@H](Cc2ccc(O)cc2)NC(=O)[C@@H](N)CSSC[C@@H](C(=O)N2CCC[C@H]2C(=O)N[C@@H](CCCN=C(N)N)C(=O)NCC(N)=O)NC(=O)[C@H](CC(N)=O)NC1=O,-3%,.,2%
O=C1N/C(=N/NC(=O)c2cccc3ccccc23)S/C1=C\c1ccccc1OCc1ccccc1,-18%,-2,6%
CNC(=O)CSc1nnc(-c2ccc(S(=O)(=O)N3CCCC3)cc2)n1-c1cccc(C)c1C,?,6,-10%
Cc1ccsc1-c1nc(C(N)=O)c2[nH]c(=O)n(-c3ccc(Cl)cc3)c2n1,-26%,.,-1%
COCCCN1CN=C(Nc2nc3ccccc3o2)NC1,.,.,1%
C=CC(=O)N1C(=O)c2ccccc2S1(=O)=O,-10%,.,-8%
Cc1ccc(NC(=O)Cn2cc(C(=O)C3CCCCC3)c3ccccc32)c(C)c1,.,-8,.
COc1ccc(NC(=O)C(=O)NCc2ccncc2)c(OC)c1,-13%,13,11%
Cc1ccc(-n2nnc3c(SCC(=O)NCC4CCCO4)ncnc32)cc1 (centres undefined),1.3µM*,6,1%
CCOC(=O)c1sc(NC(=O)Nc2ccccc2Cl)cc1C,-30%,.,-1%
Cc1ccccc1OCC(O)Cn1c(Br)nc2c1c(=O)[nH]c(=O)n2C (centres undefined),.,.,-14%

# Bioassay records from PubChem BioAssay.
